# Laboratory results from PubChem BioAssay (NCATS).
# Results filed as inconclusive are left out. Where a call stands in place of a potency, no number is given. Activity calls are given as the source filed them. Calls follow the shape of the dose curve; as a rule, active = well fitted curve in the direction sought with a large enough effect; inconclusive = small, poorly fitted or top-dose-only effect, or another doubt; inactive = no such curve, though single readings can be large; an effect the other way counts as inactive or inconclusive.
# Assays:
# [1] = qHTS to identify inhibitors of the type 1 interferon - major histocompatibility complex class I in skeletal muscle: primary screen against the NCATS Mechanism Interrogation Plate v5.0 (MIPE) Libary (AID 1347411); settings: iHSKM cells + IFN-b, HiBiT-tagged MHC-I luminescence, 24 h; series mostly up to 45.8 µM; also: nearly all actives have a fitted effect of over 65% in size; also: potency is read from the fitted curve at half-maximal effect
# Method in brief: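 Cells were genome-edited human myoblasts carrying a HiBit tag on endogenous HLA-B. They were treated with IFN-beta (4.0 ng/ml) and titrated compounds (top 46 uM) for 24 hrs before lytic HiBiT detection.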
# [2] = molecular target: Single-stranded DNA cytosine deaminase (Homo sapiens) (UniProt Q9GZX7); experiment: Validation qHTS assay for inhibitors of Activation Induced Cytidine Deaminase (AID): AID signal (AID 1347429); settings: Recombinant AID, FRET ssDNA deamination with UDG, fluorescence; series mostly up to 115 µM
# Single-stranded DNA cytosine deaminase (Homo sapiens), sequence (Q9GZX7 whole entry, looked up): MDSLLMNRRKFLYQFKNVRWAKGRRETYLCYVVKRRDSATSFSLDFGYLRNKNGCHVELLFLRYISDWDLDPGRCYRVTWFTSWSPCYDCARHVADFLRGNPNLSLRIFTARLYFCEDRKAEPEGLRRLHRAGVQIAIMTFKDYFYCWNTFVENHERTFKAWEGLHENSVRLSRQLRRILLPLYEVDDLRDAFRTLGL
# Method in brief: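 In this coupled qHTS, AID deaminates a FRET-labelled ssDNA substrate in the presence of UDG over 4 hr at room temperature. Compounds span up to 114 uM final.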
# [3] = molecular target: Calcium and integrin-binding protein 1 (Homo sapiens) (UniProt Q99828); experiment: Primary qHTS for Identification of Calcium Integrin Binding Protein 1 (CIB1) Competitor (AID 1508620); settings: CIB1-GST / FITC-alphaIIb peptide fluorescence polarization; series mostly up to 114 µM;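 also: GST tagged CIB1 binding a fluorescein labelled alphaIIb integrin peptide tracer; top concentration of the series differs between compounds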
# Calcium and integrin-binding protein 1 (Homo sapiens), sequence (Q99828 whole entry, looked up): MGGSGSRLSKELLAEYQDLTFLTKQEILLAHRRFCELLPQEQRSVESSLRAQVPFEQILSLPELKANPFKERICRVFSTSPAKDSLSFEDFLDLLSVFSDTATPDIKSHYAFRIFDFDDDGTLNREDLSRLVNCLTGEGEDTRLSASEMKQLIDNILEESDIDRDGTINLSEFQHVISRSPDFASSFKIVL
# Method in brief: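 CIB1-GST (1 uM final) and compound incubated 15 min at room temperature before adding FITC-alphaIIb peptide tracer (100 nM final). Competition for binding read by fluorescence polarization (ex 480, em 540) after another 15 min at room temperature.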
# [4] = molecular target: Protein phosphatase 1D (Homo sapiens) (UniProt O15297); experiment: RapidFire Mass Spectrometry qHTS Assay for Modulators of WT P53-Induced Phosphatase 1 (WIP1) (AID 1347424); settings: WIP1 dephosphorylation of phosphopeptide, RapidFire MS; series mostly up to 63 µM;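 also: amount of dephosphorylated VEPPL-S-QETFS peptide product formed by WIP1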
# Protein phosphatase 1D (Homo sapiens), sequence (O15297 whole entry, looked up): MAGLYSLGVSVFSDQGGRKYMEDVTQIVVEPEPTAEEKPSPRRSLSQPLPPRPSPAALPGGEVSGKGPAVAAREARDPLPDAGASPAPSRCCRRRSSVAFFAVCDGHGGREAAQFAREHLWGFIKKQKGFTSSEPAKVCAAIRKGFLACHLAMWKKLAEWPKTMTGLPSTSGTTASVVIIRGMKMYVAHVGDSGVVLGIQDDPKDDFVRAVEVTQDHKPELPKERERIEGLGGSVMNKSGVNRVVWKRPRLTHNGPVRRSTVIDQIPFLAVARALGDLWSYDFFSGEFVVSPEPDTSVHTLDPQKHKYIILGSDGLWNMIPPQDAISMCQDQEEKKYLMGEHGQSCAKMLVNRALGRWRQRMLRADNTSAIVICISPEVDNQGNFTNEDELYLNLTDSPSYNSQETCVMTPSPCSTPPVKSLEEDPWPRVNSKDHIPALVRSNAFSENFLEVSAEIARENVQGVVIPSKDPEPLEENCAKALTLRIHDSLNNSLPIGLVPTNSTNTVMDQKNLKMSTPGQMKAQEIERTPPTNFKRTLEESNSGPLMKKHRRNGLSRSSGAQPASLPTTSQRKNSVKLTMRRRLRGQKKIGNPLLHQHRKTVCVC
# Method in brief: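 10 nM WIP1 + cpd, 1 h RT; + 2 uM VEPPL-pS-QETFS, 5 min RT; stop 0.5% formic acid; labelled product standard 1 uM; RapidFire MS. Buffer 50 mM Tris pH 7.5, 30 mM MgCl2, 1 mM TCEP.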
# [5] = molecular target: Protein phosphatase 1D (Homo sapiens) (UniProt O15297); experiment: Rhodamine-PBP qHTS Assay for Modulators of WT P53-Induced Phosphatase 1 (WIP1) (AID 1347425); settings: recombinant WIP1, Rhodamine-PBP phosphate fluorescence, real-time; series mostly up to 57.5 µM
# Method in brief: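 The read-out is the change in Rhodamine-PBP fluorescence (f1 - f0, ex 525/em 598 nm) as Pi is released, read each minute for 11 min. Final reaction: 5 nM WIP1, 10 uM phosphopeptide VEPPL-pS-QETFS, 10 uM Rh-PBP, 50 mM Tris-HCl pH 7.5, 30 mM MgCl2. Compound was preincubated with enzyme for 1 hour at room temperature.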
# [6] = Primary qHTS for inhibitors of La Crosse Virus (LACV) - induced cell death in SH-SY5Y cells (AID 1508616); settings: SH-SY5Y LACV cytopathicity rescue, ATP luminescence, 6 d; series mostly up to 9.63 µM;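 also: top concentration of the series differs between compounds; higher means more rescue of cells from virus-induced death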
# Method in brief: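 Readout was luminescence from ATPLite 1step added after a 6-day LACV infection (0.01 MOI) of SH-SY5Y cells that had received pin-transferred compound 24 hr after seeding.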
# [7] = Validation qHTS assay for inhibitors of Activation Induced Cytidine Deaminase (AID): UDG Counterscreen signal (AID 1347427); settings: biochemical UDG counterscreen, fluorescence signal; series mostly up to 115 µM
# Method in brief: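 Counterscreen read of UDG activity (2 U/mL, 4/3x) in the FRET deamination format with AID (1 uM, 4/3x), DJC20/DJC23 substrates (250 nM, 4x), 4 h at room temperature. NaOH stop, fluorescence at 560 ex/665 em.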
structure (smiles),measurement,setting,value
CCNC(=O)[C@H]1O[C@@H](n2cnc3c(N)nc(NCCc4ccc(CCC(=O)O)cc4)nc32)[C@H](O)[C@@H]1O,Potency,[1],inactive
same,Potency,[2],inactive
same,Potency,[3],inactive
CCOc1ccc2nc(S(N)(=O)=O)sc2c1,Potency,[4],inactive
same,outcome,[5],inactive
same,Potency,[6],inactive
same,Potency,[3],inactive
O=C(CCN1CCN(CCO)CC1)N1c2ccccc2Sc2ccc(C(F)(F)F)cc21,Potency,[4],inactive
same,outcome,[5],inactive
same,Potency,[6],inactive
same,Potency,[3],inactive
CN(C)c1ccc(C(=C2C=CC(=[N+](C)C)C=C2)c2ccccc2)cc1,Potency,[4],inactive
COc1cccc2c1C(=O)c1c(O)c3c(c(O)c1C2=O)C[C@@](O)(C(=O)CO)C[C@@H]3O[C@H]1C[C@H](N)[C@H](O[C@@H]2CCCCO2)[C@H](C)O1,Potency,[4],inactive
same,outcome,[5],inactive
C/C(=N\O)c1ccc(OCC(=O)N2CCCCC2)cc1,Potency,[4],inactive
same,outcome,[5],inactive
same,Potency,[6],inactive
same,Potency,[3],inactive
Cc1[nH]cnc1CN1CCc2c(c3ccccc3n2C)C1=O,Potency,[4],inactive
same,outcome,[5],inactive
same,Potency,[6],inactive
same,Potency,[3],inactive
Cc1ccc(O)c(-n2nc3ccccc3n2)c1,Potency,[4],inactive
same,outcome,[5],inactive
same,Potency,[6],inactive
same,Potency,[3],inactive
CCOC(=O)N1CCN(/[N+]([O-])=N/Oc2ccc([N+](=O)[O-])cc2[N+](=O)[O-])CC1,Potency,[1],20.8 µM (active)
same,Potency,[7],inactive
same,Potency,[2],inactive
CCCCCCOc1ccccc1C(N)=O,Potency,[4],inactive
same,outcome,[5],inactive
same,Potency,[6],inactive
same,Potency,[3],inactive
Oc1c(Br)cc(Br)c2cccnc12,Potency,[4],inactive
same,outcome,[5],inactive
O=C1CN(/N=C/c2ccc([N+](=O)[O-])o2)C(=O)N1,Potency,[4],inactive
same,outcome,[5],inactive
same,Potency,[6],inactive
same,Potency,[3],inactive
CC(C(=O)O)c1ccc(C(=O)c2cccs2)cc1 (stereo not drawn),Potency,[4],inactive
same,outcome,[5],inactive
same,Potency,[6],inactive
same,Potency,[3],inactive
